# This is a sample that favours compounds with a hit; in the whole collection about 19% have one here.
# HT1080-NT tox = kills 2HG-producing HT-1080-NT fibrosarcoma cells; HT-1080-NT fibrosarcoma viability, CellTiter-Glo ATP luminescence, 48 h; Potency, µM (series often up to 46.1 µM), without a hit: top-dose activity, negative = less viability, most hits filed as cytotoxic; 360,000 compounds, 1.6% hits; AID 686970;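 note: NT is the 2HG producing partner of a matched IDH1 knockdown line; 0% = DMSO-treated cells and -100% = media-only wells without cells; nearly all actives have a fitted effect of over 55% in size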
#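 Viability of the 2HG-overproducing fibrosarcoma line after 48 hours of compound exposure at 37 degrees C was determined by luminescence with CellTiter-Glo, and concentration-effect curves were then fitted and categorized.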
# DT40 TDP1 CPT = growth inhibition of DT40 Tdp1-/-;hTDP1 cells with camptothecin (screen for TDP1 inhibitors) | chicken DT40 Tdp1-/-;hTDP1 cells + 20 nM CPT, ATP luminescence, 48 h | Potency, µM (series often up to 46.2 µM), for the others: at the highest dose activity change, negative = growth inhibition, usual class: inhibitors | 420,000 compounds, 12% hits; note: nearly all actives have a fitted effect of over 55% in size
#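 Chicken DT40 Tdp1-/- cells stably complemented with human TDP1 were seeded at 400 cells/well in medium containing 20 nM camptothecin, exposed to pin-transferred compounds, and grown at 37 °C for at least 48 hr. Viability was read as ATP luminescence.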
# TDP1 cell noCPT = qHTS for Inhibitors of human tyrosyl-DNA phosphodiesterase 1 (TDP1): qHTS in cells in absence of CPT; DT40 Tdp1-/- hTDP1 cells, no CPT, ATP luminescence, 48 h; Potency, µM (doses to about 46.2 µM), for the others: at the highest dose activity change, negative = growth inhibition, hits mostly inhibitors; 420,000 compounds, 15% hits; note: nearly all actives have a fitted effect of over 55% in size
#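 A cellular qHTS used chicken DT40 cells lacking endogenous Tdp1 but carrying stably transfected human TDP1. Compounds were applied without camptothecin, and cell growth kinetics were judged by ATP-dependent luminescence after ≥48 hr.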
# KB-V1 cytotox = KB-V1 MDR subline cytotoxicity; AID 1347076; Potency, µM (top dose mostly 46.1 µM), usual class: cytotoxic; 400,000 compounds, 3.4% hits; KB-V1 MDR cells viability, CellTiter-Glo, 72 h; note: nearly all actives have a fitted effect of over 60% in size
#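 Following 72 h at 37 degrees C with compound, KB-V1 cell viability was read by CellTiter-Glo luminescence, medium being phenol-red-free DMEM plus 10% FBS; concentration-response parameters came from normalized, curve-fitted qHTS data.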
# KB-3-1 tox = KB-3-1 parental cell cytotoxicity; KB-3-1 viability, CellTiter-Glo ATP luminescence, 72 h; Potency, µM (series often up to 46.1 µM), actives largely listed as cytotoxic; 400,000 compounds, 1.4% hits; AID 1347075; note: nearly all actives have a fitted effect of over 60% in size
#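 72 h, 37 °C compound treatment of KB-3-1 parental cells; CellTiter-Glo added, 10 min, luminescence read. Data corrected against DMSO-only plates and normalized before curve fitting.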
# HT1080 IDH1KD tx = toxicity to HT-1080 IDH1 knockdown cells (counter line). Potency, µM (top dose mostly 46.1 µM), inactives show at the top dose activity, negative = toxicity, most hits filed as cytotoxic. HT-1080 IDH1 knockdown viability, ATP luminescence, 48 h. 360,000 compounds, 2% hits;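 note: 0% = DMSO wells and -100% = cell-free medium wells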
#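 Using the IDH1-knockdown HT-1080 line run in the same batch and compound series as the NT line, viability after 48 h at 37 °C was determined by CellTiter-Glo luminescence and expressed as % activity.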
# * marks the source's active call; other numbers are inactive results; i = inactive; ? = inconclusive; . = no result shown. Calls come from the whole dose curve; as a rule, active = well fitted curve in the direction sought with a large enough effect; inconclusive = small, poorly fitted or top-dose-only effect, or another doubt; inactive = no such curve, though single readings can be large; an effect the other way counts as inactive or inconclusive. Unless noted, % is set by controls: 0 for no effect and ±100 for the full control effect; potency is the fitted concentration of half-maximal effect.
SMILES,HT1080-NT tox,DT40 TDP1 CPT,TDP1 cell noCPT,KB-V1 cytotox,KB-3-1 tox,HT1080 IDH1KD tx
CC(=O)N1CCN(C(=O)CCc2cc(C(C)(C)C)c(O)c(C(C)(C)C)c2)CC1,-6.8%,-25.9%,-24.0%,?,i,15.0%
O=C(Nc1ccccc1)N1CC[C@@]2(CCCN(C(=O)c3cc(C(F)(F)F)cc(C(F)(F)F)c3)C2)C1,.,-11.3%,?,.,.,.
CC1(C)Cc2c(c(N3CCOCC3)nc3sc4c(NCc5ccco5)nnnc4c23)CS1,-17.9%,20.6µM*,18.4µM*,i,i,-23.3%
O=C(C1CCN(S(=O)(=O)c2ccc3c(c2)OCCO3)CC1)N1CCc2ccccc21,6.0%,?,20.6µM*,?,i,-1.4%
COc1ccc2nc(Nc3nc(CSc4nc5ccccc5[nH]4)cc(=O)[nH]3)nc(C)c2c1,?,4.61µM*,4.11µM*,?,?,?
O=C(C1COc2ccccc2O1)N1CCN(c2nc3ccccc3s2)CC1 (stereo not drawn),0.6%,?,?,?,i,14.9%
COc1ccc(S(=O)(=O)N2CC3CCCN3c3ccc(C(F)(F)F)cc32)cc1 (stereo not drawn),-15.4%,25.9µM*,?,i,i,-25.6%
C[C@@H]1CN([C@H](C)CO)C(=O)CCCn2cc(nn2)CO[C@H]1CN(C)S(=O)(=O)c1cccc(F)c1,0.7%,3.2%,-3.7%,i,i,6.4%
CCc1ccccc1N(C(=O)c1snc(C(N)=O)c1N)C(C(=O)NCC1CCCO1)c1ccc(OC)c(OC)c1 (stereo not drawn),4.9%,16.4µM*,11.6µM*,i,i,-23.7%
CCC(c1nc2ccccc2c(=O)n1-c1nc2ccccc2s1)N1C(=O)c2ccccc2C1=O (stereo not drawn),-7.4%,-15.0%,-24.9%,3.66µM*,?,-7.4%
Cc1ccc(C(=O)COC(=O)CCC(=O)Nc2ccc(Oc3ccccc3)cc2)cc1C,.,8.9%,-2.1%,?,i,.
CCOc1ccc2oc(=O)cc(CN3CCN(C(=O)c4cccc(Cl)c4)CC3)c2c1,.,-29.7%,?,.,.,.
CCOC(=O)C(=O)Nc1cc([N+](=O)[O-])ccc1C,14.1%,2.3%,1.4%,i,i,2.2%
Cc1cc(C)c2c(CC(=O)Nc3ccc(S(=O)(=O)Nc4ncccn4)cc3)coc2c1,.,-17.5%,-14.0%,i,i,.
O=C(c1cccc(S(=O)(=O)NCc2ccccc2)c1)N1CCN(c2ccccc2)CC1,?,6.51µM*,5.17µM*,i,?,?
CCOc1ccccc1NC(=O)Cn1c(=O)n(-c2ccccc2)c(=O)c2c1c1cc(C)ccc1n2C,.,1.9%,4.8%,i,i,.
Cc1ccc(-c2csc(C(O)c3cccc(Cl)c3)n2)cc1C (stereo not drawn),?,?,?,?,i,?
COc1ccc(NC(=O)C2(C)Cc3c(-c4cccc(C(N)=O)c4)ccnc3O2)cc1 (stereo not drawn),?,3.66µM*,3.66µM*,?,7.31µM*,?
Cc1ccc(NC(=O)CSc2nc3ccc(NC(=O)CCc4ccccc4)cc3s2)cc1,.,?,?,i,i,.
CNC(=S)N/N=C/c1ccc(-c2cccc(C(=O)O)c2)o1,?,9.2µM*,8.2µM*,20.6µM*,14.6µM*,?
CCc1ccc(-c2nc(CN3CCC(C(=O)NCCc4ccc(Cl)cc4)CC3)c(C)o2)cc1,.,-10.5%,?,i,i,.
CC(=O)c1cccc(NS(=O)(=O)c2cc3c(cc2C)n(C)c(=O)c(=O)n3C)c1,.,12.9%,-24.1%,?,i,.
CCN1CCCc2cc(CN(CCN3CCOCC3)C(=S)Nc3cc(F)cc(F)c3)ccc21,0.0%,?,20.6µM*,?,?,1.0%
Nc1ccc2ccccc2c1N=Nc1ccccc1,-0.9%,?,?,i,i,?
COc1ccc(C(CCNCc2ccc(F)cc2)c2ccc(F)cc2)cc1 (stereo not drawn),?,?,?,?,?,23.1µM*
SMILES,HT1080-NT tox,DT40 TDP1 CPT,TDP1 cell noCPT,KB-V1 cytotox,KB-3-1 tox,HT1080 IDH1KD tx
CC(C)CNC(=O)C1CCN(Cc2ccc(OCc3ccccc3)cc2)CC1,-11.6%,?,?,?,i,-12.8%
COc1cc(/C=C/C(C)=O)cc(OC)c1OC,-8.5%,-29.7%,?,i,23.1µM*,0.2%
CC1Cc2ccccc2N1C(=O)c1ccc(N2CCCC2)c([N+](=O)[O-])c1 (stereo not drawn),-18.2%,?,?,i,i,-18.6%
C=C1C(=O)C23C(O)C1CCC2C12CCCC(C)(COC(C)=O)C1C(O)C3(O)OC2 (stereo not drawn),8.2µM*,1.03µM*,0.731µM*,?,13µM*,1.84µM*
CC#CCOC(=O)c1c(C)nc2sc3c(c2c1N)CCC(O)C3 (stereo not drawn),23.1µM*,?,9.2µM*,11.6µM*,?,?
COc1ccc(NC(=O)C2(C)Cc3c(-c4ccc(C(N)=O)cc4)ccnc3O2)cn1 (stereo not drawn),-21.4%,?,?,i,?,?
COc1cccc(C(O)c2nc(-c3cccc(C#N)c3)cs2)c1 (stereo not drawn),0.7%,?,?,?,?,-0.1%
CCC(=O)Nc1ccc(NC(=S)Nc2ccccc2)cc1,29.4%,18.5%,9.4%,?,i,20.9%
O=C(CC(c1ccco1)S(=O)(=O)c1ccccc1)c1ccccc1 (stereo not drawn),?,-7.4%,?,i,i,-29.4%
O=C1c2ccc(-c3ccc(F)cc3OCc3ccccc3)cc2S(=O)(=O)c2cccc(C(=O)N3CCCC3)c21,-4.3%,13µM*,14.6µM*,i,?,-7.3%
C[C@@H]1C=C(C(=O)NCc2nc3ccccc3[nH]2)O[C@H](OCc2ccc(CO)cc2)C1,-22.4%,16.4µM*,?,i,i,-5.2%
O=C(/C=C/c1ccccc1[N+](=O)[O-])N1CCc2ccccc2C1,-4.1%,?,16.4µM*,?,i,-9.6%
CCOc1cc(CNn2cnnc2SCC(=O)NC(C)(C)C)ccc1OCC(=O)NC(C)(C)C,3.6%,-5.6%,18.4µM*,i,i,-5.5%
COc1ccc(CNC(=O)C2CCN(c3nc4ccc(C)cc4[nH]3)CC2)cc1,.,?,10.3µM*,.,.,.
Cc1nn2c(-c3ccc(S(=O)(=O)N4CCN(CCO)CC4)o3)nnc2c2ccccc12,-8.2%,-23.8%,-16.7%,i,i,-16.3%
Clc1cccc(-c2ccc(CNCc3ccccn3)o2)c1,-5.7%,?,?,i,i,-1.0%
C/C(=N\NC(=O)COc1ccccc1-c1ccccc1)c1ccc(O)cc1O,-1.9%,20.6µM*,?,?,?,?

# Bioassay records as filed in PubChem BioAssay.
